Test [1] is described as follows: Cell Viability - N2a (AID 540). Also: nearly all actives have a fitted effect of over 45% in size. Also: potency is read from the fitted curve at half-maximal effect.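 As to activity change, negative = cytotoxicity: plate controls were DMSO alone for no effect and tamoxifen control for full effect.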 The note with it: N2a mouse neuroblastoma cell viability; activity change, negative = cytotoxicity: at 92.2 µM (top of the series). The method, boiled down: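 Mouse neuroblastoma N2a cells, 1500/well, exposed to compounds 40 h at 37 °C in complete medium. Viability measured as cellular ATP by CellTiter-Glo luminescence; AC50 from Hill fits of concentration-response.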

Test [2] deals with Cytochrome P450 3A4 (Homo sapiens) (UniProt P08684). In words: qHTS Assay for Inhibitors and Substrates of Cytochrome P450 3A4 (AID 884). Also: % is scaled to controls: 0 for no effect and ±100 for the full control effect; nearly all actives have a fitted effect of over 50% in size. The gist of the method: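 20 nM human CYP3A4 with 25 uM Luciferin-PPXE (at KM) in 200 mM KPO4, preincubated 10 min with compound; NADPH regeneration started a 60 min RT reaction. Luciferin detected by luminescence, normalized to 57 uM ketoconazole as full inhibition.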
Cytochrome P450 3A4 (Homo sapiens), sequence (P08684 whole entry, looked up): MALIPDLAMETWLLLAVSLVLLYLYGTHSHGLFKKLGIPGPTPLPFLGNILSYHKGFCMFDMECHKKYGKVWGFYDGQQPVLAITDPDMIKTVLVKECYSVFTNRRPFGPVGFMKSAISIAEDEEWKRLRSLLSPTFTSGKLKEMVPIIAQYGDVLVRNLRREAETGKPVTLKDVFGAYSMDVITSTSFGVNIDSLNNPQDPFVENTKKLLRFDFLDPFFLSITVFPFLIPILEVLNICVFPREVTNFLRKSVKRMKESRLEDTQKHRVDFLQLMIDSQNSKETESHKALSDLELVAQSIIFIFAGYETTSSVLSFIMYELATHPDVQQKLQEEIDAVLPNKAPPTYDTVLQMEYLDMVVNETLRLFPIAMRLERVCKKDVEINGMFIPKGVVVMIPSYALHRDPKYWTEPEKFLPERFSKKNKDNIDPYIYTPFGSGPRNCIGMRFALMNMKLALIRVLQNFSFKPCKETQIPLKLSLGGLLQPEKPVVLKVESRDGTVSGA

Test [3] in a line: Cell Viability - LYMP2-003 (AID 965).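 Also: cells exposed to compounds for 24 h before reading; 0% = DMSO only and full effect = 92 µM tetraoctylammonium bromide; nearly all actives have a fitted effect of over 50% in size.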 The method, boiled down:
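CellTiter-Glo luminescence quantified ATP loss after 24 h compound treatment of LYMP2-003 lymphoblastoid cells at 37 C. Titration series were fitted with the standard Hill equation to give AC50.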

A short description of test [4]: Cell Viability - LYMP2-015 (AID 971).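 Also: 0% = DMSO only and full effect = 92 µM tetraoctylammonium bromide; nearly all actives have a fitted effect of over 55% in size.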 The gist of the method: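 LYMP2-015 human lymphoblastoid cells (2500/well) in complete medium, compound-treated 24 h at 37 C; viability read as cellular ATP by CellTiter-Glo luminescence after 30 min at room temperature. AC50 from Hill-equation fits of qHTS concentration-response data.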
The nature of test [5]: Cell Viability - LYMP2-019 (AID 973).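 Also: 0% = DMSO alone and full effect = 92 µM tetraoctylammonium bromide; nearly all actives have a fitted effect of over 55% in size.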 The method, boiled down:
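Human lymphoblastoid LYMP2-019 cells (2500/well) preincubated 5 h at 37 C, then treated 24 h at 37 C in complete medium. Viability by CellTiter-Glo ATP luminescence after 30 min at room temperature; AC50 from Hill fits.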

A short description of test [6]: Cell Viability - LYMP2-002 (AID 977).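 Also: plate controls were DMSO only for no effect and 92 µM tetraoctylammonium bromide for full effect.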 The gist of the method: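 Luminescent ATP readout (CellTiter-Glo, 30 min room temperature) after 24 h compound exposure at 37 C of a human lymphoblastoid line, 2500 cells/well. AC50 values derived by standard Hill fitting of qHTS concentration-response data.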
Test [7] can be described thus: Cell Viability - LYMP2-008 (AID 980). Also: % is scaled to controls: 0 for no effect and ±100 for the full control effect; nearly all actives have a fitted effect of over 60% in size. The method, boiled down:
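LYMP2-008 lymphoblastoid cells (2500/well) plated 5 h, then treated 24 h at 37 C in complete medium. Viability read as intracellular ATP by CellTiter-Glo luminescence after 30 min at room temperature; AC50 from Hill fits.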

Test [8] in a line: Cell Viability - LYMP2-010 (AID 981). Also: % is scaled to controls: 0 for no effect and ±100 for the full control effect; nearly all actives have a fitted effect of over 55% in size. The method, boiled down:
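Human lymphoblastoid LYMP2-010 cells (2500/well) treated 24 h at 37 C in complete medium; viability read as intracellular ATP by CellTiter-Glo luminescence. AC50 from Hill fits of concentration-response data; tetraoctylammonium bromide positive control.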

The nature of test [9]: Cell Viability - LYMP2-012 (AID 982).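 Also: cellular ATP by luciferase luminescence where a drop means cytotoxicity; cells exposed to compound for one day before reading; 0% = DMSO only and full loss = 92 µM tetraoctylammonium bromide; nearly all actives have a fitted effect of over 55% in size.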
The nature of test [10]: Cell Viability - LYMP2-020 (AID 986). The gist of the method:
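Human lymphoblastoid LYMP2-020 cells (2500/well) preincubated 5 h at 37 C, then treated 24 h at 37 C. Viability measured as intracellular ATP by CellTiter-Glo luminescence after 30 min at room temperature; AC50 from Hill fits.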

Test [11] in a line: Cell Viability - LYMP1-002 - Assay at 40 hr (AID 994).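 Also: 0% = DMSO only and full inhibition = 92 µM tetraoctylammonium bromide; nearly all actives have a fitted effect of over 60% in size.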 The method, boiled down: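 LYMP1-002 human lymphoblastoid cells (2500/well, complete medium) were treated with compounds for 40 hr at 37 C. Intracellular ATP was measured by CellTiter-Glo luminescence, and AC50 values came from Hill-equation fits of concentration-response data; tetraoctylammonium bromide was the positive control.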

Test [12] in a line: qHTS assay for small molecule agonists of retinoid X receptor alpha signaling (AID 588544). The settings on record: HEK293T RXRa-UAS-bla, beta-lactamase reporter, 18 h; 530 nm emission. In general terms: qHTS replaces the single test concentration by a dilution series.
A short description of test [13]: qHTS assay for small molecule antagonists of retinoid X receptor alpha signaling (AID 588546; active = well fitted inhibition curve with a large enough effect in the signal ratio, with a control signal flat, not every such curve was filed as active; the % refers to the signal ratio;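 also: cells stimulated with 9-cis-retinoic acid as agonist; % is scaled to controls: 0 for no effect and ±100 for the full control effect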). The note with it: HEK293T RXRa-UAS-bla, beta-lactamase ratio, antagonist mode; measured here: W530 green channel, cytotoxicity proxy. The gist of the method:
(§1)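 Beta-lactamase reporter inhibition, read as CCF4 fluorescence ratio (ex 405, em 460/530 nm) after 2 h at RT. HEK293T UAS-bla cells, 2500/well, were stimulated with 9-cis-RA at 500 or 100 nM final alongside test compound for 18 h at 37 C.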

Test [14] concerns the target Retinoic acid receptor RXR-alpha (Homo sapiens) (UniProt P19793). Described as above. The note with it: HEK293T RXRa-UAS-bla, beta-lactamase ratio, antagonist mode. The method, boiled down:
as §1

Test [15] in a line: qHTS assay for small molecule antagonists of the retinoid-related orphan receptor gamma (ROR-gamma) signaling pathway - cell viability counter screen (AID 720652; active = well fitted curve in the direction sought with a large enough effect in the repeat runs; an effect the other way counts as inactive or inconclusive;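 also: CHO reporter cells with doxycycline-induced ROR-gamma expression; compound exposure lasted 16 hr before ATP read; % is scaled to controls: 0 for no effect and ±100 for the full control effect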). The gist of the method: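 CHO cells carrying TET-inducible ROR and RORE-luciferase reporter, plated 5 hr, then dosed with compound plus doxycycline. After 16 hr at 37 C, viability read as intracellular ATP by CellTiter-Glo luminescence.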

Test [16] in a line: Cell Viability - SH-SY5Y (AID 544). The settings on record: SH-SY5Y neuroblastoma cell viability; viability change, negative = cytotoxic: at 92.2 µM (top of the series). The gist of the method: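 SH-SY5Y human neuroblastoma cells (1500/well) incubated 5 h, then compound-treated 40 h at 37 °C in complete medium. Viability read as intracellular ATP by CellTiter-Glo luminescence after 20 min; AC50 from Hill-equation fits of qHTS concentration-response.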

A short description of test [17]: Cell Viability - Renal Proximal Tubule (AID 545).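 Also: 0% = DMSO only and -100% = 100 µM tamoxifen; nearly all actives have a fitted effect of over 40% in size.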 The gist of the method: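 Viability taken as intracellular ATP (CellTiter-Glo luminescence) after 40 hr, 37 °C compound treatment of primary proximal tubule cells from rat kidney, 1000 cells/well; Hill-equation fits of qHTS concentration-response data gave AC50.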
A short description of test [18]: Cell Viability - LYMP2-001 (AID 921).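 Also: 0% = DMSO only and full inhibition = tetraoctylammonium bromide control wells; nearly all actives have a fitted effect of over 70% in size.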 The gist of the method:
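Cellular ATP loss read by luciferase luminescence after 24 h compound exposure at 37 C in complete medium. LYMP2-001 lymphoblastoid cells, 2500/well; qHTS concentration-response data fitted with Hill equation for AC50.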

Test [19] is described as follows: Cell Viability - LYMP2-022 (AID 987). The gist of the method: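 LYMP2-022 lymphoblastoid cells (2500/well, complete medium) were treated with compounds for 24 hours at 37 C; intracellular ATP was then read by CellTiter-Glo luminescence after 30 min at room temperature. AC50 values were derived from Hill-equation fits.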
Test [20] has as its target Tumor necrosis factor (Homo sapiens) (UniProt P01375). Put plainly: qHTS assay to identify small molecules that stimulate Tumor Necrosis Factor-alpha (TNF-alpha) secretion (AID 651757; active = well fitted curve in the direction sought with a large enough effect in the signal ratio; the % refers to the signal ratio; also: 0% is about no effect). The gist of the method:
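THP-1 cells (3000/well) exposed to compounds 17 hrs at 37 C. Secreted TNF-alpha detected by HTRF with cryptate- and XL665-labeled anti-TNF-alpha antibodies after 3 hr at room temperature.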

Where “and” joins values, the source holds several entries; their conditions need not be identical. Equal entries are not always repeated. Results filed as inconclusive are left out. Calls of active or inactive are those of the source. Unless noted, calls follow the shape of the dose curve; as a rule, active = well fitted curve in the direction sought with a large enough effect; inconclusive = small, poorly fitted or top-dose-only effect, or another doubt; inactive = no such curve, though single readings can be large; an effect the other way counts as inactive or inconclusive.

Tumor necrosis factor (Homo sapiens), sequence (P01375 whole entry, looked up): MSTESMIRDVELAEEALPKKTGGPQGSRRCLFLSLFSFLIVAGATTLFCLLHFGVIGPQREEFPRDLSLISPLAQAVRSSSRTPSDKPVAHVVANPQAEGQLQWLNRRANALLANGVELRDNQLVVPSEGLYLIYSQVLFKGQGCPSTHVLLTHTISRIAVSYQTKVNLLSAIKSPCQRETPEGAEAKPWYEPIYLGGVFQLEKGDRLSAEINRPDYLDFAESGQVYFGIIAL
Retinoic acid receptor RXR-alpha (Homo sapiens), sequence (P19793 whole entry, looked up): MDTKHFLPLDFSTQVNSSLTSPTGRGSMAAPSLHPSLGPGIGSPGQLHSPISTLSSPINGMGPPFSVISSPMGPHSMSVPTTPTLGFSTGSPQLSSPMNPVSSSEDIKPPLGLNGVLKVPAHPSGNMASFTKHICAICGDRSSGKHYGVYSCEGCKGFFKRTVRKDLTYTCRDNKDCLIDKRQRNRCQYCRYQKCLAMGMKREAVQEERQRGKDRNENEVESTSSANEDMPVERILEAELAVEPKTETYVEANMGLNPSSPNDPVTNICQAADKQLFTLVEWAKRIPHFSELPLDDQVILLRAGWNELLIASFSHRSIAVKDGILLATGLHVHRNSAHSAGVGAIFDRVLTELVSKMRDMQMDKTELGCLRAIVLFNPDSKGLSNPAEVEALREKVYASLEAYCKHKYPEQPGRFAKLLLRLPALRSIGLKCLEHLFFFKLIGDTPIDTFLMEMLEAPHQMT

As for `c1ccc(Nc2ccc(Nc3ccccc3)cc2)cc1`, in test [1], the Potency is 15.8 µM (active). Moreover, the Potency entry in [2], in [3], in test [4], in test [5], in [6] and in test [7] was “inactive” each time. Further, the Potency result in test [8], in test [9], in test [10], in test [11] and in test [15] was “inactive” in each case. The max response in [12] was 0.613%; in test [13], -12.1%; in test [14], -13.3% (inactive).
As to `ClC(Cl)(Cl)C(Cl)(Cl)Cl`, the Potency result in test [1], in [16], in test [2], in [18], in test [3] and in [4] was “inactive” in each case. The Potency entry in [5], in [6], in test [7], in [8], in [9] and in [10] was “inactive” throughout. Besides, the Potency entry in [19], in [11] and in test [15] was “inactive” in each case. Besides, the call in test [17] and in test [20] was inactive. For the same molecule, the max response was 0.0695% in test [12], -34.4% in test [13] and 8.66% (inactive) in [14].
Regarding `NNC(N)=S`, the Potency entry in [1], in [16], in [2], in test [18], in test [3] and in [4] was “inactive” each time. For the same molecule, the Potency result in test [5], in test [6], in test [7], in [8], in test [9] and in test [10] was “inactive” throughout. The Potency entry in test [19], in [11] and in test [15] was “inactive” in each case. Moreover, the molecule was called inactive in [17] and in [20]. The max response is 6.4% in test [13] and 9.82% (inactive) in test [14].
`Cl/C=C/CCl`: the Potency result in test [1], in test [16], in test [2], in test [18], in test [3] and in test [4] was “inactive” in each case. Moreover, the Potency entry in [5], in [6], in test [7], in [8], in test [9] and in test [10] was “inactive” each time. Moreover, the Potency result in test [19], in [11] and in [15] was “inactive” each time. The result in test [17] and in test [20] was inactive. The max response in [12] was -6.27%; in test [13], 3.06%; in test [14], 3.74% (inactive).
As to `CNC(=O)O/N=C/C(C)(C)S(C)=O` (stereo unspecified), the call in [17] and in test [20] was inactive. In addition, the Potency result in test [2], in test [18], in test [3], in test [4], in [5] and in [6] was “inactive” each time. Moreover, the Potency result in test [7], in test [8], in [9], in test [10], in [19] and in test [11] was “inactive” in each case. The Potency result in test [15] was “inactive”. Moreover, the max response in [12] is -20.3% and 7.58%; in test [13], -10.1% and 0.325%; in test [14], 12.4% (inactive) and -11.4% (inactive).
In the case of `OCC(Cl)CCl` (stereo unspecified), the Potency result in [1], in test [16], in test [2], in [18], in test [3] and in test [4] was “inactive” in each case. Further, the Potency result in [5], in test [6], in [7], in [8], in test [9] and in test [10] was “inactive” each time. Also, the Potency result in [19], in test [11] and in [15] was “inactive” throughout. Also, the molecule was classed as inactive in test [17] and in test [20]. For the same molecule, the results for the max response in [12], in [13] and in test [14] were -11.4%, -11.1% and -4.6% (inactive), respectively.
With `Nc1cc(Cl)cc(C(=O)O)c1Cl`, the Potency result in [1], in [16], in test [18], in [3], in [4] and in test [5] was “inactive” in each case. In addition, the Potency entry in [6], in [7], in test [8], in test [9], in test [10] and in [19] was “inactive” each time. Besides, the Potency result in test [11] and in [15] was “inactive” each time. In addition, the result in test [17] and in test [20] was inactive. Besides, the max response in test [12] was -12.3% and -7.66%; in [13], 0.823% and -3.03%; in test [14] it was 5.23% (inactive) and 3.9% (inactive).
Regarding `ClCCOCCCl`, the Potency result in test [1], in [16], in test [2], in [18], in [3] and in test [4] was “inactive” in each case. For the same molecule, the Potency result in [5], in test [6], in [7], in test [8], in [9] and in [10] was “inactive” in each case. Moreover, the Potency result in test [19], in test [11] and in test [15] was “inactive” each time. The outcome in [17] and in test [20] was inactive. For the same molecule, the max response in test [12] was 0.666%; in test [13] it was 8.9%; in test [14], 4.16% (inactive).

Values taken from PubChem BioAssay (NCATS).
